# Screens (PubChem)
# FBW7 act – activators of human E3 ligase FBW7; Q969H0; AlphaScreen FBW7–phospho-cyclin E peptide binding, activator screen; normalized activity (activation), % at 26.1 µM; 0.13% of 650,000 active; AID 1259310; in the data active means normalized activity above about 1.9%;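 further: purified mutant Fbw7 with reduced substrate affinity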
# GPR151 ag – activators of human GPR151. AID 1508602. activation, % at 11.2 µM. 1% of 650,000 active. PathHunter beta-arrestin GPR151 cells, luminescence; in the data active means activation above about 4.9%;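 further: 0% = median of compound wells and 100% = cells with positive control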
# MITF inh – human MITF inhibition, primary screen; O75030; AlphaScreen MITF homodimerization, bead proximity signal; inhibition, % at 2.6 µM; 0.91% of 650,000 active; in the data active means inhibition above about 50%;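 further: 0% = vehicle wells with protein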
# Target sequence (O75030 whole entry, looked up): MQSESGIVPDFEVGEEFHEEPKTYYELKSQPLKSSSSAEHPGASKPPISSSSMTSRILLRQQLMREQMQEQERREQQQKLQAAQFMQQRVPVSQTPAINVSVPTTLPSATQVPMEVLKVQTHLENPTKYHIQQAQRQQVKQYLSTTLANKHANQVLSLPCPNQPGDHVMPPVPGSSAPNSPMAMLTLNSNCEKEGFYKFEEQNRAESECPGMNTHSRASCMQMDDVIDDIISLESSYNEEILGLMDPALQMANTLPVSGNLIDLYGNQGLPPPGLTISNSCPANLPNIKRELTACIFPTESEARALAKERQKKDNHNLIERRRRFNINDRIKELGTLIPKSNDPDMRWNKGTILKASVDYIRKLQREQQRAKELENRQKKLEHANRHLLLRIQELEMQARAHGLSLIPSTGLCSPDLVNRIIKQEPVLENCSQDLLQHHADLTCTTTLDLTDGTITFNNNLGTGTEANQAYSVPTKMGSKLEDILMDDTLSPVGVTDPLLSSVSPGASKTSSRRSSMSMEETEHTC
# TEAD-YAP inh – TEAD-YAP interaction inhibition | inhibition, % at 9.12 µM | 1.4% of 640,000 active | AID 1259422 | HEK-TIYL cells, TEAD-Gal4/YAP UAS-luciferase luminescence; in the data active means inhibition above about 32%;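 further: 0% = median of test compound wells and 100% = reference inhibitor wells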
# * marks the source's active call; other numbers are inactive results. Rows were chosen to be rich in hits. Some 3.4% of all compounds tested hit in one or more screens of this group.
SMILES,FBW7 act,GPR151 ag,MITF inh,TEAD-YAP inh
Cc1cccc(N2C(=O)NC(=O)/C(=C/c3ccc(I)o3)C2=O)c1,-0.4,-1.5,58.4*,-2.8
O=C(Cc1ccccc1)Nc1cc(Cl)ccc1Cl,0.0,0.9,-3.3,-2.5
CC(C)Oc1ccccc1/C=C1\SC(N2CCOCC2)=NC1=O,-0.4,1.1,-0.6,39.5*
Cc1cc(C)c(NC(=O)c2cc3ccccc3oc2=O)c([N+](=O)[O-])c1,-0.2,0.1,15.6,7.8
Cc1nc2sccn2c(=O)c1CCN1CCC(=C(c2ccc(F)cc2)c2ccc(F)cc2)CC1,0.1,-0.3,27.8,0.5
Cc1ccc(S(=O)(=O)n2nc(C(F)(F)F)c3cnccc32)cc1,0.1,-1.0,-11.9,4.2
Cc1cccc2cc(CN(Cc3ccco3)C(=O)C(F)(F)F)c(=O)[nH]c12,0.0,-0.8,-16.4,61.0*
Cc1ccc(-c2cccc3cnc(Nc4ccc(C(=O)NC5CC5)cc4)nc23)cn1,0.5,-0.9,-4.4,63.7*
c1cnc2ccc(Nc3nc(Nc4ccc(N5CCOCC5)cc4)c4[nH]cnc4n3)cc2c1,-0.1,0.8,5.8,79.7*
O=C(NCCc1ccccc1)C1(S(=O)(=O)c2ccc(Cl)cc2)CC1,2.0*,0.0,-23.5,3.2
Cc1cc(C(=O)O)ccc1NC1=CC(=O)CC(C)(C)C1,0.1,-0.3,18.4,0.2
O=c1cnnc(N/N=C/c2ccccc2O)[nH]1,-1.1,-0.3,108.4*,-2.6
O=C1NC(=Nc2cccc(C(=O)O)c2)S/C1=C/c1ccc2c(c1)OCO2,-0.2,2.7,-24.1,-4.8
C=C(C)c1cccc(C(C)(C)NC(=O)N2CCCCC2)c1,0.1,-0.2,-3.8,14.3
Cc1nc2cc(-c3cccc(F)c3)nn2c(C)c1CCC(=O)O,-0.1,-3.1,-2.9,42.9*
Cc1onc(-c2ccccc2)c1C(=O)Nc1ncc([N+](=O)[O-])s1,0.0,1.4,-2.1,37.6*
N#CCOc1ccc(C2NC(=O)c3ccccc3N2)cc1 (stereo not drawn),0.1,1.5,-1.1,-11.5
CCOc1ccc(C2Nn3c(C)nnc3SC2C(=O)Nc2cccc(Cl)c2C)cc1 (stereo not drawn),0.1,1.1,14.8,16.6
COc1cc2nc(N3CCc4ccccc4C3)nc(Nc3cc(OC)c(OC)c(OC)c3)c2cc1OC,-0.2,-0.8,4.6,-1.2
OCCNc1nc(Nc2ccncc2)nc2c1ncn2-c1ccsc1,0.0,1.8,12.6,60.1*
Cc1nc2ccccn2c1C(=O)N1CCN(c2cccc(C(F)(F)F)c2)CC1,-0.1,4.6,3.4,58.4*
CN(C(=O)c1cccc(S(=O)(=O)N2CCCCC2)c1)c1ccccc1,-0.2,-2.3,1.8,-8.7
COc1cccc(/C=C/C(=O)OCc2cccc([N+](=O)[O-])c2)c1OC,0.1,-1.6,13.4,-3.4
Cc1c(C)n(CC(O)CNc2ccccc2)c2ccccc12 (stereo not drawn),0.3,2.5,58.8*,-0.1
O=C(Nc1ccccc1F)c1cc(F)ccc1[N+](=O)[O-],0.2,0.4,10.1,56.4*
SMILES,FBW7 act,GPR151 ag,MITF inh,TEAD-YAP inh
Oc1c(C(c2ccc(F)cc2)N2CCOCC2)ccc2cccnc12 (stereo not drawn),-2.0,0.6,26.6,76.2*
COc1cc([N+](=O)[O-])cc2c1NC(c1ccncc1)C1CC=CC21 (stereo not drawn),-0.5,1.2,-2.5,-6.2
N#C/C(C(N)=O)=C1\Oc2c(cc(O)cc2-c2ccccc2)S1,0.5,0.2,5.7,36.7*
Cc1ccc(CC(=O)N2CC(=O)Nc3ccccc32)cc1,0.0,3.6,6.4,45.1*
COC(=O)c1ccc(-c2nc(-c3ccc(C(F)(F)F)cc3)no2)cc1,-0.2,-0.2,-1.4,-0.5
COCc1nc(Cn2cnc3cc(C)c(C)cc32)no1,-0.1,-0.3,-2.2,-2.8
Nc1c(-c2ccccc2)cnc2c(-c3ccc(Cl)cc3)cnn12,0.5,-1.5,6.4,-22.4
OCCCNc1cc(-c2cccc(C(F)(F)F)c2)nc(-c2ccccn2)n1,-0.3,1.7,18.4,33.0*
O=C(c1ccc2c(=O)n(-c3ccccc3F)c(=S)[nH]c2c1)N1CCCCC1,0.1,-0.9,-4.4,32.7*
Cc1ccccc1/C=C1\SC(=Nc2ccccc2Cl)NC1=O,-0.1,-0.1,-3.0,45.1*
CCOc1cc(/C=C(/C#N)C(=O)Nc2ccc(O)cc2)ccc1OC,0.0,-0.4,8.4,43.8*
CC(C)c1ccc2nc(NC(=O)c3ccccc3)sc2c1,0.3,-3.6,1.6,39.2*
CCCNCC(O)COC(c1ccccc1)c1ccccc1 (stereo not drawn),-0.3,0.7,16.9,-0.9
O=C(CCC(=O)c1ccccc1)NCCOc1ccccc1,0.0,4.4,6.5,0.3
O=C(NC(=O)c1ccccc1)Oc1ccc(F)cc1,0.0,3.1,0.9,-0.3
Clc1ccc(-c2cn3c(n2)sc2ccccc23)cc1,2.7*,-1.7,-18.3,31.4
CCOc1ccc(C(=O)Oc2ccc(-c3nc4ccc(C)cc4s3)cc2)cc1Br,0.1,-1.1,17.3,37.0*
O=C(CCCn1cnc([N+](=O)[O-])n1)Nc1cc(Cl)ccc1Cl,0.0,1.0,-4.3,3.7
O=C(Cc1c[nH]c2ccccc12)Nc1ccc(F)c(F)c1F,0.0,0.7,2.0,-4.6
CCC(=O)c1ccc(OC(=O)C(C(C)C)N2C(=O)c3ccccc3C2=O)cc1 (stereo not drawn),0.9,-0.2,20.1,-7.5
O=c1c(O)cc([C@H]2Oc3cc(O)cc(O)c3C[C@H]2O)cc2c([C@H]3Oc4cc(O)cc(O)c4C[C@@H]3O)cc(O)c(O)c12,-0.3,-0.9,76.3*,-6.3
CON1C(=O)C(=O)N(OC)C2(C)CCCCC12 (stereo not drawn),0.0,-1.0,-6.8,2.0
O=C(NCCNc1ccc(Nc2ccncc2)nn1)c1cccc(F)c1,-0.5,0.0,-5.3,-0.6
CCCN(CCC)C1=C(C(=O)c2ccccc2)NS(=O)(=O)c2ccccc21,-0.1,0.0,-5.7,-3.4
CSc1cccc(C(=O)N2CC(=O)Nc3ccccc32)c1,-0.1,0.4,-5.3,43.3*
SMILES,FBW7 act,GPR151 ag,MITF inh,TEAD-YAP inh
CC(C)N(CCNC(=O)c1ccc2nc(Nc3ncccn3)sc2c1)C(C)C,-0.1,1.7,-4.1,-17.9
O=C(Cn1c(=O)oc2ccccc21)NCc1ccc(F)cc1,0.0,0.9,14.7,-4.0
CN1CCN(C(CN)c2ccc(N(C)C)cc2)CC1 (stereo not drawn),-0.1,-1.3,3.3,4.5
Fc1ccc(Cn2nnnc2C(c2ccc3ncccc3c2)N2CCCC2)cc1 (stereo not drawn),0.0,0.7,-5.6,-7.2
COc1nc(C)nc(NC(=O)NC(=O)c2c(Cl)nc(Cl)c([N+](=O)[O-])c2Cl)n1,0.2,0.7,20.2,8.1
C[n+]1ccccc1/C=C/c1ccccc1O,0.0,0.1,2.6,1.8
